These results are taken from PubChem BioAssay.

Assay [1] can be described thus: inhibitors of TNFa-induced NFkB p65 translocation, primary screen, imaging, HUVEC, MLSMR starter and 10KST1 sets (AID 438;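 active means inhibition above 20% together with a positive visual image hit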;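 further: compound added about 3h40 before a 20 min TNFalpha stimulation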;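 on inhibition: signal is the nuclear over cytoplasmic p65 intensity ratio per well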). The following applies: HUVEC TNFa-induced p65 nuclear translocation; cell count: measured here: nuclei count (cytotoxicity indicator), at 2.08 µM; inhibition: at 2 µM, stronger effect = higher value, 0% TNFa-plus-vehicle, 100% no-TNFa wells.
Assay [2] can be described thus: reduction of polyQ htt aggregates in cells – imaging, exon1htt(103Q)mCFP cells, high-content imaging, primary screen (AID 483;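 active means visual image review flags a hit and inhibition of aggregation exceeds 20%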;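 further: compound exposure lasted 3 days before fixation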;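 on nuclei count: percent of the per-plate median nuclei count of sample wells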). The note with it: exon1htt(103Q)mCFP cell line, aggregate imaging, at 2 µM; inhibition of aggregation: stronger effect = higher value; nuclei count: measured here: cell count, toxicity.
Assay [3] can be described thus: endothelial E-selectin expression blockers – imaging, HUVEC, immunofluorescence, MLSMR starter and 10KST1 sets, primary screen (AID 487;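 active means visually confirmed hit in the image check and inhibition above 20%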;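 on inhibition: signal is fraction of cell area covered by stained E-selectin grains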;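 on nuclei count: 100% = median nuclei count of all wells on the same plate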). The following applies: HUVEC TNFalpha-induced E-selectin immunofluorescence imaging, at 2 µM; inhibition: stronger effect = higher value; nuclei count: measured here: cell number, toxicity.
For assay [4], the target named is Voltage-gated potassium channel subunit beta-2 (Rattus norvegicus) (UniProt P62483). The assay can be described thus: inhibitors of rat Kvbeta2 reductase activity – biochemical, NADPH fluorescence, primary screen (AID 622;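 active means fluorescence slope higher than the sample average by over 3 SD, cut at about -0.22 in these data, passing the limit was not always enough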;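 further: slope of raw intensity against log time taken from 70 to 1610 s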). The note with it: recombinant KvBeta, 4-cyanobenzaldehyde reduction, at 10 µM, stronger effect = higher value.
Sequence of Voltage-gated potassium channel subunit beta-2 (Rattus norvegicus) (P62483 whole entry, looked up): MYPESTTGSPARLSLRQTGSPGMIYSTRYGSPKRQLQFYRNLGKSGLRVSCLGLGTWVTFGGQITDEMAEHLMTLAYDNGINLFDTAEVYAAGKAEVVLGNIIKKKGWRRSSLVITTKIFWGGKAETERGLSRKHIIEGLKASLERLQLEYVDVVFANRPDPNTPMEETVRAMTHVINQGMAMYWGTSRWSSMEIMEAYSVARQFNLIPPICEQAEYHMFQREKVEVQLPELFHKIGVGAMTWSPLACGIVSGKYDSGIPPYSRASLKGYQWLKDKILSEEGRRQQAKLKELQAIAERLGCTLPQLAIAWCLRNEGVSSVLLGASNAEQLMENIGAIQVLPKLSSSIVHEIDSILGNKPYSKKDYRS
For assay [5] the target is unchanged. Description: enhancers of rat Kvbeta2 NADPH turnover – biochemical, NADPH fluorescence, primary screen (AID 623).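 Further: fluorescence intensity change per second fitted from 20 to 320 s.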 The note with it: Recombinant KvBeta, NADPH fluorescence decrease slope, 10 min; at 10 µM; stronger effect = lower value.
Assay [6] concerns the target Alpha-2C adrenergic receptor (Homo sapiens) (UniProt P18825). The assay can be described thus: compounds altering alpha2C-coupled GIRK flux – cell-based, HEK293 alpha2C/GIRK1/2, thallium flux, primary screen (AID 624;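 active means fluorescence slope after compound addition differing from the mean of all screened samples at 99.7% confidence, in either direction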;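 further: slope of fluorescence ratio to pre-addition baseline per second over 15 to 24 s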). The following applies: thallium flux BTC fluorescence, at 10 µM, actives lie on both sides.
Assay [7] is described as follows: blockers of RIG-like receptor reporter activation – cell-based, Sendai virus stimulus, luciferase, 10K MLSCN set, TLR/RLR signaling modifier project, primary screen (AID 602276;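 active means inhibition at or above 50% at 10 µM; inactive means inhibition below 50%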;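 further: firefly luciferase from ISG56 promoter only with Renilla not read in this screen; 0% = Sendai virus plus DMSO and 100% = medium plus DMSO without virus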). The following applies: HEK293 RL24 IRF3 luciferase reporter, at 10 µM, stronger effect = higher value. In general terms: Reporter assays use an easily measured gene product as a stand-in for the process of interest.

Assay [8] is described as follows: TLR3 IRF3 reporter activation blockers – cell-based, poly I:C stimulus, luciferase, 10K MLSCN set, primary screen (AID 602277;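 active means inhibition of the reporter signal at or above 50%; inactive means inhibition below 50%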). The following applies: HEK293-TLR3 RL24 IRF3 luciferase reporter, at 10 µM, stronger effect = higher value.

SMILES strings stand for the structures. Active and inactive are the calls of the source.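 How the source made its calls, unless noted: active means NADPH fluorescence slope more negative than the mean of all samples by about 3 SD, 99.7% confidence; inactive means the rest.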

Sequence of Alpha-2C adrenergic receptor (Homo sapiens) (P18825 whole entry, looked up): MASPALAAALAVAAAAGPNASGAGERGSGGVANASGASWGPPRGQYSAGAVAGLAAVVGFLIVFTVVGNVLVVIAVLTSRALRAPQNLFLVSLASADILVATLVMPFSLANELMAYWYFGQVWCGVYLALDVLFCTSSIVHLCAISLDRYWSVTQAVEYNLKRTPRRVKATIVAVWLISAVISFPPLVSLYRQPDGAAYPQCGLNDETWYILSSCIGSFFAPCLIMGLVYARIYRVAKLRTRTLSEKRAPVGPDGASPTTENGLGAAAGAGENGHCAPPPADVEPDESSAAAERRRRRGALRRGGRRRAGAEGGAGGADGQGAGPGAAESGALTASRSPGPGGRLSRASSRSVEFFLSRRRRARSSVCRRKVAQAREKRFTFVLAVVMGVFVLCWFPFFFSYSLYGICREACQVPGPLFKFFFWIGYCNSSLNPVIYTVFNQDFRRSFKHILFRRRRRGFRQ

By inhibition is commonly meant the relative decrease from the control value, in per cent. Turning to `COCCNC(=O)C(c1ccncc1)N(C(=O)Cn1nnc2ccccc21)c1ccc(OC)cc1` (centres undefined), the cell count in assay [1] turned out to be 679. Also, the inhibition in assay [1] was 8.2% (inactive); in assay [3], 8.4% (inactive); in assay [7], -0.74% (inactive); in assay [8], 25.1% (inactive). The inhibition of aggregation in assay [2] was -3.2% (inactive). The nuclei count in assay [2] was 100%; in assay [3], 99.8%. For the same compound, in assay [4], the fluorescence slope was -0.481 (inactive). Besides, the NADPH fluorescence slope in assay [5] is -4.3e-05 (inactive). In addition, the slope in assay [6] was 0.00706 (inactive).
Turning to `COc1ccc(OCC(=O)N2CCN(C(=O)Cc3ccccc3)CC2)cc1`, the cell count in assay [1] turned out to be 616. The inhibition in assay [1] was -22.3% (inactive); in assay [3], -14.3% (inactive); in assay [7] it was -10.1% (inactive); in assay [8] it was -7.66% (inactive). The inhibition of aggregation in assay [2] was -1.4% (inactive). For the same compound, the nuclei count in assay [2] worked out at 106%; in assay [3], 101%. Besides, the fluorescence slope in assay [4] is -0.517 (inactive). Besides, the NADPH fluorescence slope in assay [5] was -4.7e-05 (inactive). For the same compound, in assay [6], the slope is 0.00449 (inactive).
On to `CCOC(=O)C1CCN(C(=O)COc2ccc(S(=O)(=O)NC(C)C)cc2Cl)CC1`, for which the cell count in assay [1] was determined as 718. Besides, the inhibition in assay [1] was 1.5% (inactive); in assay [3], -3.9% (inactive); in assay [7] it was 12% (inactive); in assay [8], 9.55% (inactive). The inhibition of aggregation in assay [2] was 9% (inactive). Further, the results for the nuclei count in assay [2] and in assay [3] were 109% and 97.5%, respectively. The fluorescence slope in assay [4] was -0.46 (inactive). The NADPH fluorescence slope in assay [5] is -1.1e-05 (inactive). Moreover, the slope in assay [6] was 0.00357 (inactive).
With `CCOC(=O)c1c(NC(=O)c2cccs2)sc(C)c1C`, the cell count in assay [1] turned out to be 396. Besides, the inhibition was -6% (inactive) in assay [1], -107% (inactive) in assay [3], 12.5% (inactive) in assay [7] and 2.83% (inactive) in assay [8]. Further, the inhibition of aggregation in assay [2] was -20% (inactive). Further, the nuclei count turned out to be 102% in assay [2] and 125% in assay [3]. Besides, in assay [4], the fluorescence slope was -0.307 (inactive). Further, the NADPH fluorescence slope in assay [5] is 1.4e-05 (inactive). In assay [6], the slope was 0.00436 (inactive).
As to `CCSc1nnc(NC(=O)CSc2nnc(Cc3cccn3C)n2-c2ccc(C)cc2)s1`, the cell count in assay [1] worked out at 601. Further, the inhibition in assay [1] is -12.3% (inactive); in assay [3], 16.8% (inactive); in assay [7], 3.74% (inactive); in assay [8] it was 10.5% (inactive). Moreover, the inhibition of aggregation in assay [2] was -2.6% (inactive). In addition, the nuclei count in assay [2] is 112%; in assay [3], 75.5%. For the same compound, the fluorescence slope in assay [4] was -0.596 (inactive). Moreover, in assay [5], the NADPH fluorescence slope is 1.3e-06 (inactive). For the same compound, the slope in assay [6] was 0.00655 (inactive).
Consider `CCCCP(=O)(CCCC)c1ccccc1C(=O)O`, for which, in assay [1], the cell count amounted to 404. For the same compound, the inhibition was -2.2% (inactive) in assay [1], -21.2% (inactive) in assay [3], 6.88% (inactive) in assay [7] and 21.9% (inactive) in assay [8]. Moreover, the inhibition of aggregation in assay [2] was 12.2% (inactive). For the same compound, the figures for the nuclei count in assay [2] and in assay [3] were 81.7% and 87.7%, respectively. Further, in assay [4], the fluorescence slope is -0.421 (inactive). Besides, in assay [5], the NADPH fluorescence slope is -9.2e-05 (inactive). In addition, the slope in assay [6] is 0.00521 (inactive).
On to `CCOC(=O)c1[nH]c(C)c(C(=O)Nc2ccc(Cl)cc2)c1C`, for which the cell count in assay [1] amounted to 709. Besides, the inhibition was -1.6% (inactive) in assay [1], -32% (inactive) in assay [3], 6.23% (inactive) in assay [7] and -11% (inactive) in assay [8]. Further, the inhibition of aggregation in assay [2] was -32.6% (inactive). For the same compound, the nuclei count is 89.1% in assay [2] and 114% in assay [3]. For the same compound, the fluorescence slope in assay [4] is -0.591 (inactive). Moreover, in assay [5], the NADPH fluorescence slope was 2.4e-05 (inactive). Also, the slope in assay [6] is 0.00669 (inactive).
Take `Cc1cc(C)nc(N2CCC(C(=O)NC3CCCCCC3)CC2)n1`: in assay [1], the cell count was 502. Moreover, the inhibition was -11.2% (inactive) in assay [1], 19.9% (inactive) in assay [3], 16.4% (inactive) in assay [7] and 16.2% (inactive) in assay [8]. For the same compound, the inhibition of aggregation in assay [2] was 25.2% (inactive). The nuclei count in assay [2] was 93.6%; in assay [3], 90.5%. In assay [4], the fluorescence slope is -0.508 (inactive). For the same compound, in assay [5], the NADPH fluorescence slope was 6.6e-06 (inactive). Besides, the slope in assay [6] was 0.00535 (inactive).
On to `CC(=O)N1CCc2cc(Br)cc(S(=O)(=O)NCCCN3CCCC(C)C3)c21` (centres undefined), for which the cell count in assay [1] came out at 379. Further, the inhibition is 0.3% (inactive) in assay [1], -170% (inactive) in assay [3], -7.41% (inactive) in assay [7] and 12.2% (inactive) in assay [8]. Moreover, the inhibition of aggregation in assay [2] is -1.8% (inactive). The results for the nuclei count in assay [2] and in assay [3] were 104% and 96%, respectively. The fluorescence slope in assay [4] is -0.47 (inactive). Further, in assay [5], the NADPH fluorescence slope was 1.8e-05 (inactive). Also, the slope in assay [6] is 0.00613 (inactive).
In the case of `COC(=O)c1ccc(Cl)c(NC(C)=O)c1`, the cell count in assay [1] came to 367. Further, the inhibition in assay [1] is 1.8% (inactive); in assay [3], -48.4% (inactive); in assay [7], 4.64% (inactive); in assay [8] it was 34.3% (inactive). Further, in assay [2], the inhibition of aggregation was -20.6% (inactive). Also, the results for the nuclei count in assay [2] and in assay [3] were 110% and 78.5%, respectively. Also, the fluorescence slope in assay [4] is -0.433 (inactive). Moreover, the NADPH fluorescence slope in assay [5] was -4.1e-05 (inactive). Moreover, the slope in assay [6] is 0.00415 (inactive).
Regarding `COCCNC(=O)CC(NS(=O)(=O)c1ccc(NC(C)=O)cc1)C(C)C` (centres undefined), in assay [1], the cell count came out at 435. The inhibition in assay [1] is 6.5% (inactive); in assay [3], -122% (inactive); in assay [7], 8.34% (inactive); in assay [8], 25.9% (inactive). Also, the inhibition of aggregation in assay [2] was -1.2% (inactive). Further, the nuclei count in assay [2] was determined as 105%; in assay [3] it was 107%. In assay [4], the fluorescence slope was -0.397 (inactive). The NADPH fluorescence slope in assay [5] was -7.5e-05 (inactive). The slope in assay [6] is 0.00454 (inactive).
Consider `CC(C)CC(OC(=O)c1cccs1)C(=O)NCc1ccco1` (centres undefined), for which the cell count in assay [1] was 364. Moreover, the inhibition was 19.1% (inactive) in assay [1], 2.7% (inactive) in assay [3], 6.99% (inactive) in assay [7] and 11.5% (inactive) in assay [8]. For the same compound, the inhibition of aggregation in assay [2] was -9% (inactive). Also, the nuclei count in assay [2] is 91.6%; in assay [3], 106%. Further, the fluorescence slope in assay [4] is -0.425 (inactive). Moreover, the NADPH fluorescence slope in assay [5] was -2.5e-05 (inactive). The slope in assay [6] was 0.00495 (inactive).
With `O=C(CSc1nnnn1-c1ccc2c(c1)OCO2)NCc1cccs1`, the cell count in assay [1] was 240. Besides, the inhibition was 4.8% (inactive) in assay [1], -66.6% (inactive) in assay [3], 33.3% (inactive) in assay [7] and -10.4% (inactive) in assay [8]. The inhibition of aggregation in assay [2] is 2.8% (inactive). Moreover, the nuclei count in assay [2] was found to be 90.3%; in assay [3], 98.8%. The fluorescence slope in assay [4] was -0.447 (inactive). Besides, in assay [5], the NADPH fluorescence slope is 9.8e-06 (inactive). Also, the slope in assay [6] was 0.00659 (inactive).
Consider `Cc1cc(Nc2ccc(C(=O)O)cc2)n2nc(C)nc2n1`, for which the cell count in assay [1] turned out to be 822. Further, the inhibition in assay [1] is 3.9% (inactive); in assay [3] it was -13.7% (inactive); in assay [7] it was 7.19% (inactive); in assay [8] it was 21% (inactive). Moreover, the inhibition of aggregation in assay [2] was 9.8% (inactive). Besides, the nuclei count in assay [2] came to 109%; in assay [3] it was 106%. Also, in assay [4], the fluorescence slope was -0.543 (inactive). Moreover, the NADPH fluorescence slope in assay [5] was -1.5e-05 (inactive). The slope in assay [6] was 0.00685 (inactive).
